Laboratory results taken from the supplement of paper PMC6555819.

What was measured:
Test in all cases: PBM binding z-score (relative to random genomic background probes); higher = stronger binding; sequences stand for … in GC…GCGATTGACAGCGTAGAATGAAGG
[1] = system: RARb homodimer (NR concentration 270 nM)
In short: (§1)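 Ligand-free nuclear receptor dimers were applied to custom Agilent 4×180K protein-binding microarrays whose double-stranded probes carried direct-repeat seeds, single-nucleotide variants, half-site ablations and random human genomic background sequences in 34-nt variable regions. Incubation lasted 1 h. Binding z-scores were computed against the random background probes from regression-normalized fluorescence.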

[2] = system: RARg:RXRa (NR concentration 270 nM, RXRa partner concentration 90 nM)
In short: as §1

[3] = system: RARg homodimer (NR concentration 270 nM)
In short: as §1

[4] = system: RXRa DBDmut IVT, anti-RXR (DBD mutation: RXRa K156A/R161A, NR concentration 90 nM)
In short: as §1

[5] = system: RXRa homodimer (NR concentration 180 nM)
In short: as §1

[6] = system: THRa:RXRa (NR concentration 90 nM, RXRa partner concentration 90 nM)
In short: as §1

[7] = system: THRa homodimer (NR concentration 90 nM)
In short: as §1

[8] = system: VDR homodimer (NR concentration 270 nM)
In short: as §1

Row | Sequence | PBM binding z-score [1] | PBM binding z-score [2] | PBM binding z-score [3] | PBM binding z-score [4] | PBM binding z-score [5] | PBM binding z-score [6] | PBM binding z-score [7] | PBM binding z-score [8]
1 | TCTTGTAGATCAATAGAGGTTAAGAATGTGCGCT | 1.06 | 0.814 | 0.559 | 0.783 | 1.38 | 2.15 | -0.391 | 0.277
2 | AGTCAAAGTTCATCTAGGTAAGGTAAGATATGCT | 4.03 | 5.32 | 5.79 | 4.64 | 4.38 | 3.19 | 0.886 | 4.84
3 | CCGACTGGGGCAAAGGTTACCAAACTCAGTACGA | 2.24 | 3.53 | 1.67 | -0.134 | 3.74 | 1.98 | -0.144 | 0.318
4 | TTACCAAGGTGAAAGGTCGATGATGCACGCCTTG | 2.3 | 3.83 | 2.15 | -0.254 | 4.5 | 3.04 | 0.568 | 0.119
5 | CGTCCAAGGTCAAAGGAGGTCAGTGAAGACAGAT | 5.57 | 6.67 | 7.08 | 3.52 | 6.32 | 5.42 | 2.98 | 4.01
6 | TTACCATGGTGAGCTGAGGTCGTTGATCCAACTC | 0.61 | 0.0619 | -0.479 | -0.0297 | 0.594 | 2.81 | 1.14 | 1.7
7 | AATTACGGGTCAACGAGGTTATAGCACGCGTATA | 3.63 | 5.71 | 4.88 | 2.47 | 6.2 | 4.18 | 1.16 | 4.13
8 | TCTGCTAGGTCAACGATGCTCAGCTAATCTGCTA | 2.66 | 3.76 | 4.76 | 0.989 | 2.18 | 2.47 | 0.23 | -0.64
9 | GGAACGAGGGCCAGTTGATAGCAGAGTTTGATGG | 0.014 | -0.18 | 0.0481 | -0.0614 | 0.143 | -0.74 | -0.812 | -0.327
10 | TTTTGTAGATCAATAGAGGTTAAGAAAGTGCGCT | 1.27 | 0.945 | 0.869 | -0.0202 | 1.52 | 2.28 | -0.0563 | 0.777
11 | AGATGTAGGTTAAGGGTCATTCAGGTTGGTTCGC | 4.06 | 4.87 | 3.79 | 2.18 | 6.66 | 3.64 | 2.06 | 4.78
12 | CAAACTAGGTCAAAGGTGAAAGTCGAGCCAACCA | 3.44 | 6.43 | 4.84 | 2.14 | 7.81 | 3.65 | 1.03 | 1.05
13 | AATACAGGGTCATCGTAGGCCAGAGTGCGCACAG | 3.68 | 5.64 | 4.81 | 3.12 | 6.37 | 4.6 | 1.4 | 3.2
14 | CCCGAAAGGTCGTGCTCAGGTGAGTATACCAAAC | 2.89 | 5.06 | 4.02 | 2.2 | 4.95 | 4.1 | 1.71 | 1.48
15 | TCTGCTAGGTCAGTTGGTCAGCGAACGAGCTGCC | 2.57 | 2.96 | 3.87 | 0.527 | 0.834 | 1.21 | -0.151 | -0.461
16 | TCATATAGGTAAACCGGTGAAAGTCCGTAAGTTA | 0.357 | 0.195 | 0.0982 | 1.45 | 0.746 | 0.262 | 0.203 | 0.541
17 | TCTTGTAGATCAGCAGGTTTAGAAAGCTGGCCAA | -0.607 | -0.508 | -0.884 | 0.412 | -0.374 | -0.307 | -0.755 | -0.457
18 | TAGCCTAGGTCATTGGGCCAGTAGAGTACGCATC | 3.11 | 3.83 | 4.04 | 1.34 | 2.79 | 2.88 | 0.722 | 1.3
19 | GCGACTGGGGCAAAGCAGGTTACCTTAAGGTTGG | 0.957 | 0.509 | 0.229 | -0.0758 | 0.238 | 3.21 | 1.82 | -0.116
20 | AGTCAAAGCTCATCTAGGTAACGTAAGATATGCT | -0.617 | 0.0208 | 0.207 | -0.43 | 0.198 | 0.467 | -0.333 | -0.256
21 | GCATATAGTTAATACAAGGTGAAAGTCCGATTGT | 0.847 | 0.222 | 0.365 | 0.966 | 0.312 | 2.89 | 1.18 | -0.0676
22 | TCTCGGAGGACACGAAGGTCAGAGTTTTCCAGAG | 3.77 | 3.25 | 3.92 | 0.753 | 2.03 | 2.83 | 1.19 | 1.93
23 | CGAACTAGATCAAGGACAGTGAATCTCCGCACGC | 0.0367 | -0.32 | 0.287 | 0.258 | -0.168 | 1.22 | 1.24 | -0.103
24 | TCTTGTAGATTAGCAGGTTAAGAAAGCTGGCCAA | 0.292 | -0.0657 | -0.174 | 0.682 | 0.386 | 0.458 | -0.511 | -0.173
25 | AATACAGGGTCATCGTAGGCTAGAGTACGCACAG | 3.49 | 5.66 | 5.17 | 3.57 | 6.87 | 4.05 | 1.63 | 4.03
26 | CCTACTGGGCCAAAAAGGTCTTTGATGCCGATAA | 0.452 | -0.217 | -0.013 | -0.428 | -0.121 | -0.113 | -0.671 | -0.382
27 | GGGACTGGGGCATCAGCAGGTTACCATAACTTAA | 1.91 | 1.51 | 1.03 | -0.52 | 0.556 | 1.66 | 1.46 | 0.605
28 | GCAGACAAGTGAAACGCAGGTAACTCAGGGTGGC | -1 | -0.267 | -0.436 | -0.633 | 0.115 | 0.682 | -0.967 | -0.593
29 | ACAGACAGGTGATGCAGGTAACTCAGGCTATCAT | 0.184 | 0.124 | 0.379 | -0.176 | 0.354 | 0.549 | -0.0382 | -0.22
